Results from PubChem BioAssay AID1159580 (chemical genetic matrix, 2015).
The whole screen tested about 5,500 compounds, of which about 2,000 (36%) were called active. Not shown: some 18% with an inconclusive outcome. No stated cut-off is given here; in the data, active means normalized growth mostly below about 0.91 (no sharp cut-off); inconclusive means no clear call, values can overlap the other calls; inactive means mostly above about 0.92. Some of the results follow.

Assay: chemical genetic growth profiling, strain panel (AID 1159580);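 further: tested at 20 µM; growth read once vehicle control cultures reached saturation at 30 °C; 1 = growth at the plate median or of vehicle wells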
Conditions: growth OD

Measured: normalized growth

CC(C)CC(N(C)C)C1(c2ccc(Cl)cc2)CCC1 (configuration not stated)
inactive: S. cerevisiae deletion strains, locus YJR075W, strain HOC1, stronger effect = lower value 0.995 | S. cerevisiae deletion strains, locus YKL009W, strain mrt4, stronger effect = lower value 1.03 | S. cerevisiae deletion strains, locus YKL068W, stronger effect = lower value 1.01 | S. cerevisiae deletion strains, locus YKL085W, strain MDH1 (second series), stronger effect = lower value 1.01 | S. cerevisiae deletion strains, locus YKL085W, strain MDH1, stronger effect = lower value 1.01 | S. cerevisiae deletion strains, locus YKL160W, strain elf1, stronger effect = lower value 1.02 | S. cerevisiae deletion strains, locus YKL190W, strain CNB1, stronger effect = lower value 0.997 | S. cerevisiae deletion strains, locus YKR001C, strain vps1, stronger effect = lower value 1.02 | S. cerevisiae deletion strains, locus YKR026C, strain gcn3, stronger effect = lower value 1.01 | S. cerevisiae deletion strains, locus YKR091W, strain srl3, stronger effect = lower value 1.01 | S. cerevisiae deletion strains, locus YLL001W, strain dnm1, stronger effect = lower value 1.01 | S. cerevisiae deletion strains, locus YLL026W, stronger effect = lower value 1.01 | S. cerevisiae deletion strains, locus YLL041C, strain sdh2, stronger effect = lower value 1 | S. cerevisiae deletion strains, locus YLR027C, strain aat2, stronger effect = lower value 1.02 | S. cerevisiae deletion strains, locus YLR039C, strain RIC1, stronger effect = lower value 1.13 | S. cerevisiae deletion strains, locus YLR058C, strain SHM2, stronger effect = lower value 1.01 | S. cerevisiae deletion strains, locus YLR102C, strain apc9, stronger effect = lower value 1.01 | S. cerevisiae deletion strains, locus YLR113W, strain HOG1, stronger effect = lower value 0.995 | S. cerevisiae deletion strains, locus YLR221C, strain rsa3, stronger effect = lower value 0.994 | S. cerevisiae deletion strains, locus YLR258W, strain gsy2, stronger effect = lower value 1 | S. cerevisiae deletion strains, locus YLR262C, strain YPT6 (second series), stronger effect = lower value 1.05 | S. cerevisiae deletion strains, locus YLR262C, strain YPT6, stronger effect = lower value 1.11 | S. cerevisiae deletion strains, locus YLR268W, strain sec22, stronger effect = lower value 1.02 | S. cerevisiae deletion strains, locus YLR320W, strain mms22, stronger effect = lower value 0.989 | S. cerevisiae deletion strains, locus YLR330W, strain CHS5, stronger effect = lower value 1 | S. cerevisiae deletion strains, locus YLR342W, strain FKS1 (second series), stronger effect = lower value 1.01 | S. cerevisiae deletion strains, locus YLR342W, strain FKS1, stronger effect = lower value 1.01 | S. cerevisiae deletion strains, locus YLR357W, strain rsc2, stronger effect = lower value 1.01 | S. cerevisiae deletion strains, locus YLR370C, strain arc18, stronger effect = lower value 1.01 | S. cerevisiae deletion strains, locus YLR371W, strain rom2, stronger effect = lower value 1.01 | S. cerevisiae deletion strains, locus YLR384C, strain iki3, stronger effect = lower value 1.02 | S. cerevisiae deletion strains, locus YLR418C, strain cdc73, stronger effect = lower value 1.05 | S. cerevisiae deletion strains, locus YML016C, strain PPZ1, stronger effect = lower value 1.02 | S. cerevisiae deletion strains, locus YML032C, strain rad52, stronger effect = lower value 1.02 | S. cerevisiae deletion strains, locus YML120C, strain ndi1, stronger effect = lower value 1.01 | S. cerevisiae deletion strains, locus YML124C, strain tub3, stronger effect = lower value 1.01 | S. cerevisiae deletion strains, locus YMR058W, strain fet3, stronger effect = lower value 1.01 | S. cerevisiae deletion strains, locus YMR078C, strain ctf18, stronger effect = lower value 1.02 | S. cerevisiae deletion strains, locus YMR125W, strain sto1, stronger effect = lower value 0.979 | S. cerevisiae deletion strains, locus YMR129W, stronger effect = lower value 1.01 | S. cerevisiae deletion strains, locus YMR205C, strain PFK2, stronger effect = lower value 1.01 | S. cerevisiae deletion strains, locus YMR223W, strain ubp8, stronger effect = lower value 1.01 | S. cerevisiae deletion strains, locus YMR231W, strain pep5, stronger effect = lower value 0.989 | S. cerevisiae deletion strains, locus YMR263W, strain SAP30, stronger effect = lower value 0.999 | S. cerevisiae deletion strains, locus YMR307W, strain GAS1, stronger effect = lower value 1.01 | S. cerevisiae deletion strains, locus YNL067W, strain RPL9B, stronger effect = lower value 0.992 | S. cerevisiae deletion strains, locus YNL071W, strain lat1, stronger effect = lower value 1.01 | S. cerevisiae deletion strains, locus YNL128W, strain TEP1, stronger effect = lower value 0.987 | S. cerevisiae deletion strains, locus YNL153C, strain GIM3, stronger effect = lower value 1.01 | S. cerevisiae deletion strains, locus YNL183C, strain NPR1, stronger effect = lower value 0.972 | S. cerevisiae deletion strains, locus YNL209W, strain ssb2, stronger effect = lower value 0.996 | S. cerevisiae deletion strains, locus YNL233W, strain BNI4, stronger effect = lower value 1.01 | S. cerevisiae deletion strains, locus YNL248C, strain rpa49, stronger effect = lower value 0.997 | S. cerevisiae deletion strains, locus YNL250W, strain rad50, stronger effect = lower value 1 | S. cerevisiae deletion strains, locus YNL271C, strain bni1, stronger effect = lower value 1.02 | S. cerevisiae deletion strains, locus YNL298W, strain CLA4, stronger effect = lower value 1.02 | S. cerevisiae deletion strains, locus YNL307C, strain MCK1, stronger effect = lower value 1.03 | S. cerevisiae deletion strains, locus YNL322C, strain KRE1 (second series), stronger effect = lower value 1 | S. cerevisiae deletion strains, locus YNL322C, strain KRE1, stronger effect = lower value 1 | S. cerevisiae deletion strains, locus YNR049C, strain mso1, stronger effect = lower value 0.996 | S. cerevisiae deletion strains, locus YNR052C, strain pop2, stronger effect = lower value 1.01 | S. cerevisiae deletion strains, locus YOL006C, strain TOP1, stronger effect = lower value 1.03 | S. cerevisiae deletion strains, locus YOL012C, strain htz1 0.875 | S. cerevisiae deletion strains, locus YOL147C, strain pex11, stronger effect = lower value 1 | S. cerevisiae deletion strains, locus YOR001W, strain rrp6, stronger effect = lower value 1.02 | S. cerevisiae deletion strains, locus YOR061W, strain CKA2, stronger effect = lower value 1.01 | S. cerevisiae deletion strains, locus YOR069W, strain VPS5, stronger effect = lower value 0.992 | S. cerevisiae deletion strains, locus YOR070C, strain gyp1, stronger effect = lower value 0.997 | S. cerevisiae deletion strains, locus YOR080W, strain dia2, stronger effect = lower value 1.01 | S. cerevisiae deletion strains, locus YOR083W, strain WHI5, stronger effect = lower value 1 | S. cerevisiae deletion strains, locus YOR106W, strain vam3, stronger effect = lower value 1.03 | S. cerevisiae deletion strains, locus YOR136W, strain idh2, stronger effect = lower value 1.02 | S. cerevisiae deletion strains, locus YOR144C, strain elg1, stronger effect = lower value 1.02 | S. cerevisiae deletion strains, locus YOR184W, strain ser1, stronger effect = lower value 1.03 | S. cerevisiae deletion strains, locus YOR231W, strain MKK1, stronger effect = lower value 1.03 | S. cerevisiae deletion strains, locus YOR265W, strain rbl2, stronger effect = lower value 1.02 | S. cerevisiae deletion strains, locus YOR270C, strain vph1, stronger effect = lower value 0.991 | S. cerevisiae deletion strains, locus YOR290C, strain snf2, stronger effect = lower value 0.99 | S. cerevisiae deletion strains, locus YOR316C, strain cot1, stronger effect = lower value 1.01 | S. cerevisiae deletion strains, locus YPL051W, strain arl3, stronger effect = lower value 0.997 | S. cerevisiae deletion strains, locus YPL055C, strain LGE1, stronger effect = lower value 0.999 | S. cerevisiae deletion strains, locus YPL078C, strain atp4, stronger effect = lower value 1.02 | S. cerevisiae deletion strains, locus YPL106C, strain sse1, stronger effect = lower value 0.988 | S. cerevisiae deletion strains, locus YPL240C, strain hsp82, stronger effect = lower value 1.02 | S. cerevisiae deletion strains, locus YPL241C, strain CIN2, stronger effect = lower value 0.995 | S. cerevisiae deletion strains, locus YPL256C, strain CLN2, stronger effect = lower value 1.01 | S. cerevisiae deletion strains, locus YPR119W, strain clb2, stronger effect = lower value 1.01 | S. cerevisiae deletion strains, locus YPR141C, strain kar3, stronger effect = lower value 1.01 | S. cerevisiae deletion strains, locus YPR163C, strain tif3, stronger effect = lower value 1.02 | S. cerevisiae deletion strains, locus YPR167C, strain met16, stronger effect = lower value 1.02 | S. cerevisiae deletion strains, strain wtn01, stronger effect = lower value 1.03 | S. cerevisiae strains, strain wild type, stronger effect = lower value 0.98
